# Experimental data published in the supplement of paper PMC10981050.
# Values joined by “and” are separate entries in the source; they are usually repeats but may differ in a detail not shown here. Identical values can stand only once. Counter-ions that a name gives are not always drawn.
# Columns and labels:
# Experiment in all cases: cell viability relative to vehicle control; higher = less cytotoxic
# Details in all cases: 10 µM
# [1] = system: K562
# Summary of the method: (§1)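 After removal of identity-inconsistent compounds, the Selleck bioactive, kinase and epigenetic probe libraries were screened on CRISPR-edited mutant clones and isogenic wild-type clones of four leukaemia lines. Plates were 384-well, each well holding 2000 cells in 50 µL medium and receiving a single 10 µM acoustically dispensed dose. CellTiter-Glo luminescence was read 48 h later, after the supernatant was taken off. Genedata Screener was used to express viability as percent of the on-plate vehicle control.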
# [2] = system: MARIMO
# Summary of the method: as §1
# [3] = system: MOLM14
# Summary of the method: as §1
# [4] = system: OCI-AML2
# Summary of the method: as §1
SMILES,cell viability ([1]; SRSF2 genotype: SRSF2 P95H/wt),cell viability ([1]; SRSF2 genotype: SRSF2 wt/wt) [%],cell viability ([2]; SRSF2 genotype: SRSF2 P95H/wt) [%],cell viability ([2]; SRSF2 genotype: SRSF2 wt/wt) [%],cell viability ([3]; SRSF2 genotype: SRSF2 P95H/wt) [%],cell viability ([3]; SRSF2 genotype: SRSF2 wt/wt) [%],cell viability ([4]; SRSF2 genotype: P95H/wt) [%],cell viability ([4]; SRSF2 genotype: wt/wt) [%]
CCOC(=O)c1ncn2c1CN(C)C(=O)c1cc(F)ccc1-2 [Flumazenil],107% and 101%,108,95.9,107,106,101,94,103
COc1cc2c(cc1Cc1cccc(Cl)c1F)c(=O)c(C(=O)O)cn2[C@H](CO)C(C)C [Elvitegravir (GS-9137)],52% and 50.4%,45.1,40.2,39.1,57.3,35,12.9,15.9
COc1ccc(-c2ccc3c(N4CCOC[C@@H]4C)nc(N4CCOC[C@@H]4C)nc3n2)cc1CO,39.7% and 40.4%,35.5,54.4,46.2,30.4,26.2,26.5,27.7
CCC[S+]([O-])c1ccc2[nH]c(NC(=O)OC)nc2c1 (stereo not drawn) [Albendazole Oxide (Ricobendazole)],88.8% and 83.5%,80.6,85.7,88,88.2,95.4,87.8,95.5
O=S(=O)(O)Oc1ccc(C(c2ccc(OS(=O)(=O)O)cc2)c2ccccn2)cc1 [Sodium Picosulfate],103% and 102%,108,106,112,103,104,104,101
COc1cc(O)c2c(c1)oc(=O)c1c3cc(O)c(O)cc3oc21 [Wedelolactone],84.6% and 90.9%,76.1,87.2,102,61.3,67.2,68.3,82.1
C=C1C[C@@]23CC[C@H]4[C@@](C)(CCC[C@@]4(C)C(=O)O)[C@@H]2CC[C@@H]1C3 [Kaurenoic acid],105% and 103%,107,105,101,112,103,104,106
COc1c(-c2ccc3cc(NS(C)(=O)=O)ccc3c2)cc(-n2ccc(=O)[nH]c2=O)cc1C(C)(C)C [S5402 Dasabuvir(ABT-333).cdx],84% and 86.8%,80.6,82,89.6,88.3,97.3,90.5,90.5
CC(C)NCC(O)COc1cccc2ccccc12 (stereo not drawn) [Propranolol HCl],94% and 88.3%,97.6,86.2,92.9,94.2,98.2,84.7,97
Cn1nnc(-c2ccc(-c3ccc(N4C[C@H](CO)OC4=O)cc3F)cn2)n1 [Tedizolid],87.1% and 82.2%,83.3,77.3,88.1,89.4,85.5,79.9,81.6
CCCCC(C=O)NC(=O)C(CC(C)C)NC(=O)C(CC(C)C)NC(C)=O (stereo not drawn),1.41% and 2.62%,1.86,1.3,1.7,0.23,0.15,0.23,1.17
O=c1c(-c2ccc(O)cc2)coc2cc(O)ccc12 [Daidzein],99.3% and 97.8%,97.8,95.4,96.9,93.4,96.7,92.9,102
NC(=O)c1cc(F)cc2c1C(=O)N(C1CCN(C3CCC(F)(F)CC3)CC1)C2,97.3% and 103%,95.7,96.4,106,82.6,97.3,87.5,96.1
COc1ccc2cc(CCC(C)=O)ccc2c1 [Nabumetone],105% and 96.8%,93.8,97.1,95.3,104,104,92.4,92.4
OC1COC(O)C(O)C1O (stereo not drawn) [L(+)-Arabinose],102% and 92.9%,96.7,108,112,95.5,101,87.3,113
CC(C)Nc1cc(-c2c[nH]c(C(=O)N[C@H](CO)c3cccc(Cl)c3)c2)c(Cl)cn1,73.3% and 90.4%,81.5,37.9,40,48.8,34.9,41.8,37.6
CC1(C)S[C@@H]2[C@H](NC(=O)[C@H](NC(=O)N3CCN(S(C)(=O)=O)C3=O)c3ccccc3)C(=O)N2[C@H]1C(=O)O [Mezlocillin Sodium],100% and 98.1%,102,101,112,100,101,97.4,112
CC(C)(O)CC(=O)NCCn1ccc2ncnc(Nc3ccc(Oc4cccc(C(F)(F)F)c4)c(Cl)c3)c21,69.4% and 63.5%,72.6,69.7,93.9,76.5,79.4,74.8,76.8
Cc1ccc(Sc2ccccc2N2CCNCC2)c(C)c1,2.01% and 3.74%,2.31,6.07,11.2,3.31,3.18,0.2,0.89
COc1cc2c(cc1O)CC[C@@H]1[C@@H]2CC[C@]2(C)[C@@H](O)CC[C@@H]12 [2-Methoxyestradiol],14% and 27.1%,29.9,10.4,10.9,7.93,2.27,6.68,13.6
Nc1c2c(nc3ccccc13)CCCC2 [tacrine hydrochlorid],101% and 110%,112,100,113,103,105,122,94.5

SMILES,cell viability ([1]; SRSF2 genotype: SRSF2 P95H/wt),cell viability ([1]; SRSF2 genotype: SRSF2 wt/wt) [%],cell viability ([2]; SRSF2 genotype: SRSF2 P95H/wt) [%],cell viability ([2]; SRSF2 genotype: SRSF2 wt/wt) [%],cell viability ([3]; SRSF2 genotype: SRSF2 P95H/wt) [%],cell viability ([3]; SRSF2 genotype: SRSF2 wt/wt) [%],cell viability ([4]; SRSF2 genotype: P95H/wt) [%],cell viability ([4]; SRSF2 genotype: wt/wt) [%]
C[C@H](NC(=O)CCC(F)(F)F)C(=O)N[C@@H]1C(=O)N(CCO)c2ncccc2-c2ccccc21,103% and 104%,95.9,97.4,108,109,103,89.4,99.8
O=S(=O)(N=Cc1c(O)ccc2ccccc12)c1cccs1,100% and 99.8%,95.2,100,97.3,100,99,101,103
CN(C(Cc1ccc(OS(=O)(=O)c2cccc3cnccc23)cc1)C(=O)N1CCN(c2ccccc2)CC1)S(=O)(=O)c1cccc2cnccc12 (stereo not drawn),80.8% and 87.8%,83.5,74.4,72.7,79.8,74.6,75.7,76.4
c1cncc(CN2CCC(n3ncc4c(N5CCOCC5)nc(-c5ccc6[nH]ccc6c5)nc43)CC2)c1,41.8% and 44.3%,51,3.19,6.42,35,25,26.2,29.1
CN(C)C(=O)[C@H](O)[C@H](Cc1ccccc1)NC(=O)c1cc2cc(Cl)ccc2[nH]1,92.2% and 98.4%,98,95.3,98.2,88.9,104,90,84.7
CC#CCn1c(N2CCC[C@@H](N)C2)nc2c1c(=O)n(Cc1nc(C)c3ccccc3n1)c(=O)n2C [Linagliptin (BI-1356)],99% and 103%,103,98,97,101,106,110,93.6
CN(C)CCc1c[nH]c2ccc(CS(=O)(=O)N3CCCC3)cc12 [Almotriptan malate (Axert)],101% and 87%,91,84.3,101,96.9,95.9,99.2,87.6
CC(C)OC(=O)C(C(=O)OC(C)C)=C1SC=CS1 [Malotilate],92.5% and 94.4%,93.6,76.5,83.6,89.5,99.4,85,88.8
CNC(=O)c1ccccc1Nc1cc(Nc2ccc(N3CCOCC3)cc2OC)ncc1C(F)(F)F,77.7% and 90%,82.8,38.6,35.2,11.4,11.4,21.3,26.5
C[C@@H]1CC[C@@]2(OC1)O[C@H]1C[C@H]3[C@@H]4CC=C5C[C@@H](O[C@@H]6O[C@H](CO)[C@@H](O[C@@H]7O[C@@H](C)[C@H](O[C@@H]8O[C@@H](C)[C@H](O)[C@@H](O)[C@H]8O)[C@@H](O)[C@H]7O)[C@H](O)[C@H]6O[C@@H]6O[C@@H](C)[C@H](O)[C@@H](O)[C@H]6O)CC[C@]5(C)[C@H]4CC[C@]3(C)[C@@]1(O)[C@@H]2C [Chonglou Saponin VII],0.5% and 0.49%,0.46,0.43,0.55,0.44,0.46,0.37,0.47
CC(=O)c1cc2c(o1)C(=O)c1ccccc1C2=O [Napabucasin],0.4% and 0.37%,0.39,3.59,2.73,0.37,0.39,0.4,0.39
O=Cc1ccc(O[C@@H]2O[C@H](CO)[C@@H](O)[C@@H](O)[C@H]2O)cc1 [Helicide],99% and 102%,103,96,99.9,97.8,104,99.8,96.5
C=CC(=O)N1C[C@H](Nc2ncnc3[nH]ccc23)CC[C@@H]1C,96.3% and 105%,102,94.5,97.7,81.1,93.8,86.8,91.6
N[C@@H](C(=O)N[C@@H]1C(=O)N2C(C(=O)O)=C(Cl)CS[C@H]12)c1ccccc1 [Cefaclor],109% and 110%,113,104,104,108,106,112,123
COc1cc(NC(=O)c2ccc(-c3ccc(Cl)cc3)o2)cc(OC)c1,105% and 102%,103,99,105,113,115,97.4,92.8
CC(C)(C)c1cc(NC(=O)Nc2ccc(-c3cn4c(n3)sc3cc(OCCN5CCOCC5)ccc34)cc2)no1 [Quizartinib (AC220)],105% and 110%,103,80.1,82.9,14.9,9.61,36.9,45.7
C[C@]12CCC(=O)C=C1[C@@H]1C[C@@H]1[C@H]1[C@@H]3[C@@H]4C[C@@H]4[C@@]4(CCC(=O)O4)[C@@]3(C)CC[C@@H]12 [Drospirenone],83.3% and 90.5%,83.3,82,91.8,83.8,89.2,101,92.7
CC1CNc2c(cccc2S(=O)(=O)N[C@@H](CCCNC(=N)N)C(=O)N2CC[C@@H](C)C[C@@H]2C(=O)O)C1 (stereo partly drawn) [Argatroban Monohydrate],103% and 94.3%,96.2,96.9,103,97.8,106,93.6,94
O=C(O)CNC(=O)c1nc(Cl)c2ccccc2c1O,84.7% and 85.9%,81.2,80.5,91.2,80.2,89.1,95.8,89.8
CCCCCCCCCCCC(=O)O [Lauric Acid],91.8% and 82.9%,85.7,89.8,101,92.6,92.1,94.9,96.1
